CHX counter = counter-screen for Shiga toxin inhibitors: cycloheximide protein synthesis inhibition | 300,000 tested, 12% active | max response, % | cell reporter, cycloheximide protein synthesis inhibition counterscreen; in the data active means max response mostly above about 13%, no sharp cut-off; inactive means mostly below about 14%; further: read at 38.3 µM for the half of the compounds with a filed dose; 0% is about no effect
Shiga toxin inh = blocks Shiga toxin action in Vero cells | inhibition, % at 38.7 µM | 290,000 tested, 9.2% active | Vero cells, Shiga toxin protein synthesis inhibition reporter | AID 2315; in the data active means inhibition mostly above about 28%, no sharp cut-off; inactive means mostly below about 43%; further: 0% is about no effect
Pf growth 96h = P. falciparum growth inhibition at 96 hours | P. falciparum luciferase reporter growth, 96 h | Potency, µM (highest dose often 28.7 µM), without a hit: at the highest dose activity change, negative = inhibition, most hits filed as inhibitors | 320,000 tested, 6.9% active; further: potency means the concentration at half of the fitted maximal effect; on the % scale 0 is the no-effect control and ±100 the full control effect
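P. falciparum expressing integrated firefly luciferase, in erythrocytes at 2% hematocrit, 0.05% parasitemia, incubated with compounds 96 h at 37 C, 5% CO2. Growth inhibition read as loss of luminescence; two-generation exposure targets delayed-death apicoplast inhibitors.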
NS1 function inh = influenza NS1 inhibition | Potency, µM (top dose mostly 46.1 µM), without a hit: at the top dose activity, positive = more growth | 270,000 tested, 0.4% active; calls by dose curve; further: potency means the concentration at half of the fitted maximal effect; actives are rising curves; nearly all actives have a fitted effect of over 50% in size
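Growth recovery, yeast-based: influenza A NS1 expressed in S. cerevisiae causes slow growth, and suppressors are detected by OD600. The parent strain without NS1 is used as positive control.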
Sm TGR inh = blocks Schistosoma mansoni thioredoxin glutathione reductase; Potency, µM (titrated, usually from 114 µM), for the others: top-dose activity change, negative = inhibition, usual class: inhibitors; purified TGR, DTNB reduction, TNB absorbance 405 nm; 360,000 tested, 3% active; Q962Y6; further: potency means the concentration at half of the fitted maximal effect; on the % scale 0 is the no-effect control and ±100 the full control effect; nearly all actives have a fitted effect of over 60% in size
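First, TGR (20 nM dispensed) and NADPH were mixed with compound. Second, a 15 min room-temperature incubation followed. Third, further NADPH and then DTNB were added to start the reaction. Finally, TNB absorbance was monitored kinetically.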
Pf growth 48h = P. falciparum growth inhibition at 48 hours (one generation). P. falciparum luciferase growth in erythrocytes, 48 h. Potency, µM (titrated, usually from 28.7 µM), without a hit: at the highest dose activity change, negative = inhibition, hits mostly inhibitors. 310,000 tested, 5.9% active; further: potency means the concentration at half of the fitted maximal effect; on the % scale 0 is the no-effect control and ±100 the full control effect
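Erythrocytes infected with P. falciparum carrying an integrated firefly luciferase reporter (2% hematocrit, 0.1% parasitemia final) were exposed to compounds in RPMI 1640 with 0.5% Albumax at 37 C, 5% CO2. Growth inhibition was scored as reduced luminescence.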
* = called active by the depositor; i = inactive; ? = inconclusive; · = no result given; [ ] = remark or other dose. Compounds with a hit are over-represented: about 21% of the library has one in this group of screens. Unless noted, the call rests on the fitted dose curve; in most records, active means well fitted curve in the direction sought with a large enough effect; inconclusive means small, poorly fitted or top-dose-only effect, or another doubt; inactive means no such curve, though single readings can be large; an effect the other way counts as inactive or inconclusive.

SMILES	CHX counter	Shiga toxin inh	Pf growth 96h	NS1 function inh	Sm TGR inh	Pf growth 48h
COc1cc(C=O)ccc1OCc1ccc(Cl)nc1	41*	66*	1%	-6%	16%	154%
O=C(Nc1ccc(Cl)cc1Cl)c1ccc2c(=O)n3c(nc2c1)CCC3	·	·	84%	·	-3%	57%
CN(C)c1nc(/C=C(\C#N)C(N)=O)c(Cl)n1-c1ccc(F)cc1	-2	2	-19%	·	?	48%
Cc1cc(OCC(=O)Nc2ccc(F)c(F)c2)nc(C(C)C)n1	-1	-5	·	9%	4%	-16%
CCn1cc([N+](=O)[O-])c(C(=O)NCc2ccc3c(c2)OCO3)n1	-9	16	?	8%	-5%	-4%
O/N=C/c1ccccc1OCc1ccc(Cl)cc1	44*	63*	146%	-109%	10%	98%
ClC(Cl)(Cl)c1nc(N/N=C/c2ccncc2)c2ccccc2n1	9	-6	?	·	5%	2.3µM*
CC(C)n1cc(/C(N)=N/O)c(=O)n(Cc2ccccc2)c1=O	-1	-9	?	1%	18%	-11%
CCC(C)NC(=O)c1sc2nc(C)c(C(=O)Nc3ccc(C)cc3C)c(-c3ccc(Br)cc3)c2c1N (centres undefined)	·	·	·	·	3%	·
O=C(NCC1CCCO1)c1cccc(Oc2ccc([N+](=O)[O-])cc2)c1 (centres undefined)	24*	50*	?	-52%	0%	0%
CC(C)(C)C(=O)Nc1nnc(SCc2cccc(F)c2)s1	53*	91*	154%	·	-2%	235%
CC(=O)c1ccc(NC(=O)CSc2nc(Nc3ccccc3)nc(N3CCOCC3)n2)cc1	2	-23	2%	-6%	-27%	?
Cc1cc(C(=O)OCC(=O)N2CC(C)CC(C)C2)c(C)o1 (centres undefined)	-9	-8	?	-6%	25µM*	-10%
C=CCOc1ccc(CNc2ccc(NC(=O)CCC)cc2)cc1OCC	-3	-9	12µM*	6%	-16%	15µM*
COc1ccc(-c2cn(-c3cccc(C)c3)c(=O)[nH]2)cc1OC	15	28	22%	2%	13µM*	0%
CCN1CCN(C(=O)/C=C/c2c(F)cccc2Cl)CC1	10	15*	7%	-5%	-1%	12%
CC(=O)Nc1cccc(NC(=O)CSc2nc(=O)n(CCN3CCOCC3)c3c2CCC3)c1	·	·	-1%	·	-5%	-6%
CCOC(=O)C(C)Sc1nnc(NC(=O)c2cccc([N+](=O)[O-])c2C)s1 (centres undefined)	-8	-14	?	4%	3%	-6%
O=C(CSc1n[nH]c(-c2ccccc2)n1)NCCCc1ccccc1	·	·	·	·	0%	·
Cc1ccc(C(c2sc3ncnn3c2O)N2CCC(C)CC2)cc1 (centres undefined)	2	1	5.9µM*	?	-18%	?
Cc1ccccc1-c1cc2c(nn1)-c1ccccc1C2=O	18	83*	·	-120%	40%	4.1µM*
CN(CCC1CCCCO1)C(=O)CCc1nnc(CCCCc2ccccc2)o1 (centres undefined)	17*	33	11%	-5%	-12%[57.1 µM]	-21%
Cc1cc(C)c(NC(=O)C2CCN(S(=O)(=O)c3c(C)noc3/C=C/c3ccccc3F)CC2)c(C)c1	·	·	·	·	-8%	·
Cc1ccc(-n2nnnc2SCC(=O)c2c(N)n(C3CC3)c(=O)[nH]c2=O)c(C)c1	·	·	5.9µM*	·	-16%	10µM*
Cc1c(NC2(C#N)CCCCC2)c(=O)n(-c2ccccc2)n1C	-3	-18	3%	2%	20µM*	-1%
SMILES	CHX counter	Shiga toxin inh	Pf growth 96h	NS1 function inh	Sm TGR inh	Pf growth 48h
COc1ccc(NS(=O)(=O)c2cc(NC(=O)c3cnc(C)cn3)ccc2N2CCCCC2)cc1	-3	-9	?	-1%	-7%	12µM*
CC1CCc2nc(NC(=O)Cc3ccc(Cl)cc3)sc2C1 (centres undefined)	·	·	·	·	-3%	·
O=C(Nc1cccc(Br)c1)c1ccc(Cl)c(S(=O)(=O)N2CCOCC2)c1	21*	35	-3%	-4%	2%	6.6µM*
N#C/C(=C(/O)COC(=O)c1ccccc1O)c1nc2ccccc2s1	8	28	36%	6%	3%	16%
O=C1CC(N2CCN(c3ccc(O)cc3)CC2)C(=O)N1Cc1cccs1 (centres undefined)	-2	3	-28%	-14%	50µM*	?
Cn1c(N/N=C\c2cccc(O)c2)cc(=O)n(C)c1=O	19*	24*	52%	-4%	-2%	30%
CCOC(=O)N1CCN(C(=O)CC(=O)Nc2ccc3nc4n(c(=O)c3c2)CCCCC4)CC1	1	-13	7%	-3%	-5%	5.9µM*
COc1ccc(CN2C(=O)c3cccnc3C2=O)cc1S(=O)(=O)N1CCCC(C)C1 (centres undefined)	-3	-4	15µM*	-3%	-8%	-16%
O=C(/C=C/c1ccco1)Nc1ccc2nc3n(c(=O)c2c1)CCCC3	52*	66*	?	·	32µM*	64%
N#Cc1ccccc1Cn1c(=O)n(CCC(=O)NCc2ccco2)c(=O)c2ccccc21	-5	-13	?	0%	-9%	-23%
O=C(CSc1nnc(-c2ccc3c(c2)OCCO3)o1)N1CCCC1	44*	43	-10%	-51%	-6%	71%
CCOC(=O)c1cccc(NC(=O)c2cc(CN3CCOCC3)on2)c1	·	·	·	·	-1%	·
CCCCOc1ccc(C(=O)Nc2cccc(C)n2)cc1	43*	74*	29%	-108%	-15%	-8%
CC1Cc2nc(SCC(=O)Nc3ccc(F)cc3)n(C)c(=O)c2S1 (centres undefined)	-5	-4	?	-41%	-1%	?
Cc1ccc(NC(=S)NC(=O)c2ccccc2)cc1NC(=S)NC(=O)c1ccccc1	24*	54*	96%	4%	-8%	33%
CC(C)Cn1c(C(C)C)nc([N+](=O)[O-])c1Sc1ccc(Cl)cn1	-3	-4	9.3µM*	-8%	-28%	9.3µM*
O=[N+]([O-])c1ccc(-c2ncc(-c3ccc(Br)cc3)o2)cc1	-2	-6	103%	3%	2%	67%
Fc1ccccc1OCCCn1ccnc1	2	20	300%	5%	9%	-3%
CCOc1ccc(C(=O)NCC(=O)OCc2cc(C(C)=O)ccc2OC)cc1	1	-3	39%	-20%	7.1µM*	-3%
O=C1CCC(=O)N1OCCOc1ccc(Cl)c2ccccc12	16	13	9%	-5%	-3%	2%
COc1cc(NC(=O)Cc2ccccc2)nc(OC)n1	-1	31	89%	1%	3%	·
Cc1ccc2c(c1)c1c3n2CCN(CC(N)=O)C3CCC1 (centres undefined)	1	78	-5%	24%	-8%	13µM*
O=C(Nc1ccc(OC(=O)c2cccnc2)cc1)c1cccnc1	0	-15	5%	-8%	10%	?
COc1ccc(C(=O)NC(=S)Nc2cccc(NC(=O)c3ccco3)c2)cc1[N+](=O)[O-]	-2	-4	-3%	9%	-29%	-10%
